Measurements reported in PMC5540273 (PLoS ONE, 2017).

Legend:
Settings in all cases: concentration: 1 μM, replicates: in singlicate; n = 1
JNK2 = test system: T1, JNK2
T1 construct: gene MAPK9

JNK3 = test system: T2, JNK3
T2 construct: gene MAPK10

KIT-autoinhibited = test system: KIT-autoinhibited
KIT = test system: KIT
LATS1 = test system: LATS1
LATS2 = test system: LATS2
LCK = test system: LCK
LIMK1 = test system: LIMK1
LIMK2 = test system: LIMK2
LKB1 = test system: T3, LKB1
T3 construct: gene STK11

LOK = test system: T4, LOK
T4 construct: gene STK10

LRRK2 = test system: LRRK2
LTK = test system: LTK
LYN = test system: LYN
LZK = test system: T5, LZK
T5 construct: gene MAP3K13

MAK = test system: MAK
MAP3K15 = test system: MAP3K15
MAP3K1 = test system: MAP3K1
MAP3K2 = test system: MAP3K2
MAP3K3 = test system: MAP3K3
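Also: KINOMEscan kinase panel screen.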

Compound | %Inh (JNK2) [%] | %Inh (JNK3) [%] | %Inh (KIT-autoinhibited) [%] | %Inh (KIT) [%] | %Inh (LATS1) [%] | %Inh (LATS2) [%] | %Inh (LCK) [%] | %Inh (LIMK1) [%] | %Inh (LIMK2) [%] | %Inh (LKB1) [%] | %Inh (LOK) [%] | %Inh (LRRK2) [%] | %Inh (LTK) [%] | %Inh (LYN) [%] | %Inh (LZK) [%] | %Inh (MAK) [%] | %Inh (MAP3K15) [%] | %Inh (MAP3K1) [%] | %Inh (MAP3K2) [%] | %Inh (MAP3K3) [%]
CCc1ccc(-c2ccc3c(c2)-c2nn(C)cc2S(=O)(=O)N3C)cc1 | 0 | 0 | 53 | 0 | 0 | 0 | 17 | 0 | 0 | 21 | 2 | 0 | 0 | 0 | 0 | 0 | 0 | 0 | 0 | 0
O=c1cc(N2CCOCC2)nc2n(Cc3ccc(F)c(Cl)c3)ccn12 [GSK2297099] | 8 | 5 | 0 | 9 | 4 | 0 | 0 | 7 | 6 | 0 | 0 | 0 | 0 | 2 | 0 | 28 | 0 | 4 | 10 | 0
COc1cc(Nc2nccc(N3CCC(NC(=O)C4COc5ccccc5O4)C3)n2)cc(OC)c1OC (stereo not drawn) [GSK1379761] | 22 | 7 | 0 | 22 | 3 | 0 | 31 | 0 | 4 | 27 | 0 | 0 | 38 | 19 | 58 | 44 | 0 | 2 | 10 | 0
O=C1NC(=O)C(c2ccccc2)=C1Nc1cccc(O)c1 [SB-390534] | 13 | 4 | 0 | 10 | 21 | 0 | 24 | 0 | 0 | 0 | 23 | 0 | 1 | 0 | 0 | 26 | 17 | 0 | 4 | 49
CCCC(=O)Nc1n[nH]c2ncc(-c3cccc4ccccc34)cc12 [SB-642057] | 21 | 0 | 0 | 12 | 0 | 25 | 20 | 9 | 0 | 0 | 0 | 0 | 0 | 0 | 0 | 22 | 0 | 7 | 2 | 0
COc1ccc(-n2cnc3c(N)ncnc32)cc1 [SKF-97236] | 0 | 0 | 2 | 94.2 | 25 | 34 | 31 | 2 | 0 | 0 | 0 | 17 | 20 | 0 | 0 | 0 | 13 | 9 | 8 | 8
Cc1nc(N(C)[C@H]2CN(C(=O)CC#N)CC[C@H]2C)c2cc[nH]c2n1 | 0 | 0 | 0 | 0 | 7 | 13 | 0 | 0 | 16 | 0 | 0 | 0 | 0 | 0 | 0 | 9 | 0 | 10 | 10 | 7
COc1ccc(Nc2nccc(N3CCC(NS(=O)(=O)c4ccc(NC(C)=O)cc4)C3)n2)cc1 (stereo not drawn) [GSK1379729] | 0 | 0 | 0 | 9 | 0 | 0 | 23 | 14 | 10 | 0 | 14 | 28 | 8 | 3 | 0 | 30 | 11 | 15 | 0 | 0
CCS(=O)c1ccc(-c2coc3ccc(-c4nnc(C)o4)cc23)cc1 (stereo not drawn) | 24 | 18 | 0 | 5 | 18 | 0 | 5 | 0 | 0 | 29 | 17 | 5 | 0 | 0 | 34 | 15 | 0 | 3 | 8 | 20
